According to PubChem BioAssay (NCATS):

Assay: qHTS profiling of the MIPE4 collection as inhibitors of Plasmodium falciparum (DD2) proliferation (AID 743345)
Settings: P. falciparum Dd2 in erythrocytes, SYBR Green DNA, 72 h; at 28.5 µM (top of the series) unless noted
Outline: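 Erythrocytes infected with P. falciparum (0.3% parasitemia, 2.5% hematocrit) incubated with compounds 72 h at 37 C, 5% CO2. Lysis with saponin/Triton buffer containing SYBR Green I, overnight at room temperature in the dark; DNA fluorescence (485/535 nm) normalised to 0.29 uM artemisinin and DMSO.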

Row | Compound | parasite growth remaining, % of DMSO control (lower = more inhibition) [%]
1 | CCOP(=O)(OCC)C(C)NC(=O)N(CCCl)N=O (configuration not stated) | 97.6
2 | CCC(=O)OC1CCC2C3CCC4=CC(=O)CC[C@@]4(C)C3CC[C@]12C (some centres not stated) | 96.4
3 | CC[C@@]1(O)C(=O)OCc2c1cc1n(c2=O)Cc2cc3ccccc3nc2-1 | 12.9
4 | CC1=C(O)C(=O)C=C2C1=CC=C1[C@@]2(C)CC[C@@]2(C)[C@@H]3C[C@](C)(C(=O)O)CC[C@]3(C)CC[C@]12C | 7.57
5 | CC(C)(C)[C@]1(O)C[C@@H]2OC(=O)C[C@@]23C(=O)O[C@@H]2OC(=O)[C@H](O)C213 (some centres not stated) | 99.7
6 | O=C(Nc1ccncc1)C(=O)c1cn(Cc2ccc(Cl)cc2)c2ccccc12 | 85.2
7 | O=[N+]([O-])c1ncc[nH]1 | 99.8
8 | COc1cc2cc(c1Cl)N(C)C(=O)C[C@H](OC(=O)C(C)C)[C@]1(C)O[C@H]1[C@H](C)[C@@H]1C[C@@](O)(NC(=O)O1)[C@H](OC)C=CC=C(C)C2 | 16.8
9 | CC(=Cc1csc(C)n1)[C@@H]1C[C@H]2O[C@@H]2CCC[C@H](C)[C@@H](O)[C@@H](C)C(=O)C(C)(C)[C@@H](O)CC(=O)O1 | 16.1
10 | CC(=O)O[C@@]12CO[C@H]1C[C@H](O)[C@@]1(C)C(=O)[C@H](O)C3=C(C)[C@@H](O)C[C@@](O)([C@@H](OC(=O)c4ccccc4)[C@@H]21)C3(C)C | 94.5
11 | CC(C)[C@]12O[C@@H]1[C@@H]1O[C@]13[C@]1(O[C@H]1C[C@@H]1C4=C(CC[C@@]13C)C(=O)OC4)[C@H]2O | 77
12 | C[C@H]1CCCC=CC2C[C@H](O)C[C@@H]2[C@H](O)C=CC(=O)O1 (some centres not stated) | 9.17
